# Sampled rows, rich in hits. Any-hit rate of the full collection: about 3.5%.
# DNMT1 block: human DNMT1 methyltransferase inhibitors, primary screen, biochemical, molecular beacon, fluorescence, HinP1I cleavage, uHTS; DNA (cytosine-5)-methyltransferase 1 (Homo sapiens), P26358; 360,000 compounds, 0.83% hits; AID 588458, 2011; inhibition (reported as % activation of signal), % at 10 µM; in the data active = inhibition above about 50%
# LEDGF integ inh: blockers of LEDGF/p75-dependent integrase strand transfer – biochemical, TR-FRET, high throughput, primary screen | TR-FRET IN-LEDGF/p75 DNA integration, Eu/Cy5 | inhibition, % at 3.7 µM | 370,000 compounds, 0.64% hits;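 active = inhibition above the screen-wide mean plus 3 SD, cut at about 13% in these data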;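 note: signal is the Cy5 over europium emission ratio at 671 and 618 nm; 0% = plate median of compound wells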
# UHRF1 MBD2 ctr: UHRF1 methylated DNA binding inhibitors, primary screen, counter-screen for MBD2 inhibitor project, biochemical, TR-FRET, human UHRF1, single concentration | UHRF1 binding to methylated oligo | inhibition, % at 4.4 µM | 370,000 compounds, 0.75% hits | AID 687016, 2013; in the data active = inhibition above about 21%;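 note: UHRF1 SRA domain binding a hemimethylated CpG hairpin DNA probe; 0% = median of test compound wells and 100% = reference inhibitor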
# MBD2 inh: inhibitors of MBD2 binding to methylated DNA, primary screen, biochemical, TR-FRET, DNA-binding domain, human; 370,000 compounds, 0.31% hits; Methyl-CpG-binding domain protein 2 (Homo sapiens), Q9UBB5; inhibition, % at 4.4 µM; MBD2 binding to methylated oligonucleotide; AID 686964, 2013; in the data active = inhibition above about 13%
# Target sequence (Q9UBB5 whole entry, looked up, the tested form may be a part): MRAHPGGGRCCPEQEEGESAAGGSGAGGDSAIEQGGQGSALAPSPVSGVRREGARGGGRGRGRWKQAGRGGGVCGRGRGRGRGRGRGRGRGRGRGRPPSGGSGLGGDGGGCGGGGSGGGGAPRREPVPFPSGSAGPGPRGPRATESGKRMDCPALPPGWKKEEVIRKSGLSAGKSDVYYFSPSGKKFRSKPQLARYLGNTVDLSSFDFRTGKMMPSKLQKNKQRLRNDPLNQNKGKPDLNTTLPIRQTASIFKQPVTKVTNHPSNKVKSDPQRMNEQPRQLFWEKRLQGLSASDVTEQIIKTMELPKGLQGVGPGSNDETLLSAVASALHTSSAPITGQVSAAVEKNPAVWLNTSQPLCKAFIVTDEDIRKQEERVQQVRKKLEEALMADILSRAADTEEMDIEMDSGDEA
# rCAG RNA binder: binders of r(CAG) RNA repeats, primary screen, biochemical, fluorescence; r(CAG) RNA repeat, TO-PRO-1 dye displacement fluorescence; inhibition, % at 3 µM; 370,000 compounds, 1.3% hits;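 active = inhibition above the plate cutoff, the mean of all test compounds on that plate plus 3 SD, cut at about 35% in these data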;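 note: 0% = DMSO alone and 100% = 100 µM mitoxantrone as full dye displacement; higher means more dye released from RNA so lower well fluorescence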
# PG9 Ab binder: binders of HIV-1 gp120 antibody PG9, primary screen, biochemical, TR-FRET; HIV-1 gp120 / PG9 antibody interaction; TR-FRET gp120-PG9 antibody binding; inhibition, % at 6.7 µM; 360,000 compounds, 0.43% hits; in the data active = inhibition above about 8.5%
# IN multimer act: HIV-1 IN multimer formation enhancers, counter-screen for LEDGF/p75 integration inhibitor project, biochemical, TR-FRET. 2,000 compounds, 17% hits. TR-FRET HIV-1 integrase multimerization. shares compounds with LEDGF integ inh. activation, % at 7.7 µM; in the data active = activation above about 8.9%
# TR-FRET interf: TR-FRET optical interference artefacts, confirmation, artefact control for LEDGF/p75-dependent integration inhibitor project, biochemical, HIV-1 IN multimerization | TR-FRET optical interference counterscreen | 2,000 tested, under 10 active | shares compounds with LEDGF integ inh | inhibition, % at 7.7 µM;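 active = inhibition above the mean over all tested compounds plus 3 SD, which no compound reached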;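 note: 0% = integrase with antibodies and DMSO and 100% = antibodies without integrase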
# LEDGF integ conf: inhibitors of HIV-1 IN-LEDGF/p75 DNA integration, confirmation, biochemical, TR-FRET; TR-FRET LEDGF/p75-dependent HIV-1 integration; 2,000 compounds, 36% hits; shares compounds with LEDGF integ inh; inhibition, % at 3.7 µM; in the data active = inhibition above about 14%
# Active calls of the source: *; . = no result shown.
SMILES,DNMT1 block,LEDGF integ inh,UHRF1 MBD2 ctr,MBD2 inh,rCAG RNA binder,PG9 Ab binder,IN multimer act,TR-FRET interf,LEDGF integ conf
COC(=O)[C@]1(C)N[C@H](CN(C)S(=O)(=O)c2ccc(C(F)(F)F)cc2)[C@@H]2C(=O)N(C)C(=O)[C@@H]21,1,36*,-3,1,2,2,-2,8,-5
COc1cc(NS(=O)(=O)c2ccc(NC(=S)NC(=O)/C=C/c3ccc(F)cc3)cc2)ncn1,5,-4,-2,-7,3,2,.,.,.
O=C(CCN1C(=O)/C(=C/c2cccs2)SC1=S)Nc1ccc(O)cc1,-4,-1,-4,-1,13,-4,.,.,.
O=C(/C=C/c1ccco1)N1CCN(c2ncccn2)CC1,13,2,2,0,-1,-3,.,.,.
O=C(CSc1nnc(-c2ccccc2F)n1C1CCCCC1)N1CCCC1,3,4,-1,2,-9,2,.,.,.
O=C(O)C1CCN(C(=O)CSc2nnc(-c3ccccc3)o2)CC1,-1,0,-1,-4,3,3,.,.,.
O=C(O)c1cc(-c2ccccc2)nc(-c2ccccc2)c1,0,15*,1,2,15,-1,1,-5,-10
CC1=NN(c2ccccc2)C(=O)/C1=C/C=C/C=C/N(C)C,-1,23*,-29,-21,-8,-30,16*,-56,-4
CCCn1nc(NC(=O)C(C)(C)C)c2cc3cc(OC)ccc3nc21,-4,-4,0,5,4,-2,.,.,.
COC(=O)[C@]12C[C@H](CC(=O)N3CCN(C(=O)c4ccco4)CC3)C(=O)N(Cc3ccco3)C1=C[C@H](C(C)(C)C)O[C@@H]2C,.,-3,-1,0,4,.,.,.,.
O=C(CC(=O)OCc1ccccc1)OCc1ccccc1,4,7,-2,1,0,1,.,.,.
Cc1ccc(CNc2ncnc3ccc(-c4ccc(CO)o4)cc23)o1,5,19*,-2,-3,29,1,6,-29,5
COc1cc2[nH]c(Cl)c([N+](=O)[O-])c2cc1OC,-12,49*,9,-2,-2,0,3,-9,9
CCOC(=O)C(CC(=O)Nc1nc(C(C)=O)c(C)s1)C(C)c1ccccc1 (configuration not stated),2,18*,1,3,-6,2,1,-4,-5
CCOC(=O)NC1(NC2CCCCC2)Oc2ccccc2O1,4,22*,5,0,-3,-1,-1,7,-2
COc1ccc(Cl)cc1NC(=O)NNC(=O)C(=O)Nc1ccc(F)cc1,27,65*,-2,0,4,-2,0,2,4
CCOC(=O)C1=NN(c2ccc(OC)cc2)C2C(=O)N(c3ccccc3OC)C(=O)C12 (configuration not stated),1,0,-2,0,3,-1,.,.,.
OC(CC#CCN1CCCCC1)(c1ccccc1)c1ccccc1,-2,-5,1,-1,-3,0,.,.,.
Cc1ccc(NC2=CC(=O)C(=O)c3ccccc32)c(C)c1,13,4,-1,-13,4,-9,.,.,.
CC1([N+](=O)[O-])COC2(CCCCC2)OC1,6,-4,-1,2,0,1,.,.,.
COC(=O)CSc1ncnc2c(C)csc12,8,45*,5,1,0,-2,1,-5,3
Cc1ccc(-n2nnc3c(=O)n(CC(=O)NCc4ccccc4)cnc32)cc1,26,-2,1,3,2,2,.,.,.
CCC(C(=O)Nc1ccccn1)c1ccccc1 (configuration not stated),5,14*,-1,7,-2,1,0,-1,13
O=C(NCc1ccccc1CN1CCCC1)C1CCN(C(=O)c2ccc(Cl)cc2)CC1,0,0,-1,-4,3,-2,.,.,.
CCN(Cc1cn(Cc2ccc(C)cc2)nn1)S(=O)(=O)c1ccccc1Br,.,1,1,-2,-2,.,.,.,.
SMILES,DNMT1 block,LEDGF integ inh,UHRF1 MBD2 ctr,MBD2 inh,rCAG RNA binder,PG9 Ab binder,IN multimer act,TR-FRET interf,LEDGF integ conf
Cc1ccc(NC2=C(N3CCCCC3)C(=O)c3ccccc3C2=O)cc1,-2,17*,14,-2,4,1,1,-4,38*
Oc1ccc(N=Cc2ccc(OCc3ccccc3)cc2)cc1,28,34*,8,-3,15,-13,22*,-78,35*
CC(C)(C)N(Cc1ccc2c(c1)OCO2)C(=O)/C=C\S(=O)c1ccccc1 (configuration not stated),17,1,0,-1,0,1,.,.,.
Cc1ccc(NC(=O)C2CCCN(c3nnc(-n4cccc4)s3)C2)cc1C (configuration not stated),.,1,4,9,5,.,.,.,.
Cc1nc2ccc(S(=O)(=O)Nc3cccc(-c4nc5cccnc5s4)c3)cc2s1,2,0,-1,-6,23,2,.,.,.
Cc1nnc(SCC(=O)NCCC2=CCCCC2)[nH]c1=O,6,2,2,1,5,0,.,.,.
CC1=NN(c2ccc(S(=O)(=O)O)cc2C)C(=O)C1,-10,1,-5,-6,2,-3,.,.,.
Cc1cccc(-c2cccc3c4c([nH]c23)[C@@H]2C[C@H](N(C)C(=O)Nc3ccccc3)[C@H]([C@H](C)O)CN2CC4)c1,.,5,1,1,6,.,.,.,.
COc1cc(N(C(C)=O)c2ccc(O)c(C(=O)O)c2)c2ncccc2c1,19,16*,-3,-7,10,-2,0,0,26*
COC(=O)N1C(=O)[C@@](c2ccccc2)(C2CCCCC2)N1C(=O)OC,3,0,0,-9,-9,-1,.,.,.
Cn1cc(C(=O)N/N=C/C2=C(N3CCOCC3)C(=C/c3ccc([N+](=O)[O-])cc3)/CC2)ccc1=O,0,88*,-3,5,8,-1,-1,4,-2

# Screening data deposited in PubChem by several laboratories.
